# The list is not random: actives were taken first. Their share in the collection is about 3.8%.
# ATXN viability – Viability Counterscreen for Primary qHTS for Inhibitors of ATXN expression; S2 cells (HEK-293 line with an ATXN2-luciferase reporter) viability, CellTiter-Fluor protease fluorescence, 24 h; Potency, µM (titrated, usually from 56.7 µM), most hits filed as cytotoxic; actives 0.49% (n = 400,000); also: nearly all actives have a fitted effect of over 40% in size
# HT1080NT lethal – qHTS for induction of synthetic lethality in tumor cells producing 2HG: qHTS for the HT-1080-NT fibrosarcoma cell line; HT-1080-NT fibrosarcoma viability, CellTiter-Glo ATP luminescence, 48 h; Potency, µM (titrated, usually from 46.1 µM), for inactives: at the top dose activity, negative = less viability, hits mostly cytotoxic; actives 1.6% (n = 360,000); AID 686970, 2013;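 also: NT is the 2HG producing partner of a matched IDH1 knockdown line; 0% = DMSO-treated cells and -100% = media-only wells without cells; nearly all actives have a fitted effect of over 55% in size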
#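 750 cells/well, RPMI + 5% FBS; 2 h settle, compound pin-transfer, 48 h at 37 degrees C. CellTiter-Glo 10 min RT, luminescence. Normalized to DMSO and media-only wells.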
# HepG2 viability – qHTS for Inhibitors of TGF-b: Cytotox Counterscreen; HepG2 CAGA-GFP viability, ATP luminescence, 18 h; Potency, µM (top dose mostly 46.1 µM), for inactives: at the highest dose activity change, negative = cytotoxicity, actives largely listed as cytotoxic; actives 0.76% (n = 410,000); AID 588856, 2011
#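 HepG2 CAGA-GFP cells (1000/well, DMEM with 1% FBS) received compound, then TGF-beta at 500 pg/mL final, and were incubated 18 hours at 37 degrees C. Viability was read by CellTiter-Glo luminescence. Media-only wells were set as complete cell-killing and DMSO as no toxicity.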
# TGFb SMAD3 inh – qHTS for Inhibitors of TGF-b | HepG2 CAGA-GFP TGF-b/SMAD3 reporter, GFP fluorescence, 18 h; TGF-beta stimulated, 500 pg/mL final | Potency, µM (series often up to 46.1 µM), for the others: at the top dose activity, negative = inhibition, usual class: inhibitors | actives 1.2% (n = 410,000) | AID 588855, 2011; also: % is scaled to controls: 0 for no effect and ±100 for the full control effect; nearly all actives have a fitted effect of over 65% in size
#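 Inhibition was scored as loss of TGF-beta-induced (500 pg/mL final, 18 hours, 37 degrees C) GFP in HEPG2 cells carrying a CAGA-GFP reporter, in DMEM with 1% FBS. Well GFP was summed per cell; Activity was normalised to unstimulated and stimulated DMSO wells, then concentration-response fitting.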
# ATXN2 expr inh – Primary qHTS for Inhibitors of ATXN expression | Potency, µM (doses to about 57 µM), without a hit: at the highest dose activity change, negative = inhibition, hits mostly inhibitors | actives 0.72% (n = 360,000) | HEK-293 ATXN2-luciferase reporter, luminescence, 24 h; also: % is scaled to controls: 0 for no effect and ±100 for the full control effect; nearly all actives have a fitted effect of over 55% in size
#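 qHTS (up to 57 uM final) was run with 24 h compound exposure of reporter cells at 37 °C. Each well was multiplexed: SteadyGlo luminescence measured ATXN2-luciferase expression after a fluorogenic Gly-Phe-AFC viability readout (25 uM final).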
# HT1080 IDH1KD tx – qHTS for induction of synthetic lethality in tumor cells producing 2HG: qHTS for the HT-1080-IDH1KD cell line; HT-1080 IDH1 knockdown viability, ATP luminescence, 48 h; Potency, µM (series often up to 46.1 µM), inactives show at the top dose activity, negative = toxicity, actives largely listed as cytotoxic; actives 2% (n = 360,000); AID 686971, 2013;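 also: 0% = DMSO wells and -100% = cell-free medium wells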
#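 In this qHTS, HT-1080 cells depleted of IDH1 are exposed for 48 h at 37 °C to compound titrations. Toxicity is scored from CellTiter-Glo luminescence, with DMSO as full viability and medium alone as none.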
# Starred values were filed as active, the others as inactive; i = inactive; ? = inconclusive; nt = not tested or not shown; ! = a repeat was not active; [ ] = remark or other dose. Calls follow the shape of the dose curve; as a rule, active = well fitted curve in the direction sought with a large enough effect; inconclusive = small, poorly fitted or top-dose-only effect, or another doubt; inactive = no such curve, though single readings can be large; an effect the other way counts as inactive or inconclusive. Potency is read from the fitted curve at half-maximal effect.
SMILES,ATXN viability,HT1080NT lethal,HepG2 viability,TGFb SMAD3 inh,ATXN2 expr inh,HT1080 IDH1KD tx
C/C=C(\C)C(=O)OC(C)(C)[C@@H]1Cc2cc3ccc(=O)oc3cc2O1,i,-5%,-32%,6.3µM*,-23%,1%
COc1cccc2cc(C(=O)N3CCc4ccccc4C3)c(=O)oc12,i,15%,-3%,0%,85%,8%
C[C@@H]1CN([C@H](C)CO)S(=O)(=O)c2ccc(-c3ccc(C#N)cc3)cc2O[C@H]1CN(C)C(=O)Nc1cc(F)ccc1F,?,?,-11%,-2%,16µM*,-28%
COc1cccc(-c2nc(SCC(=O)NCC3CCCO3)c(-c3ccc(Cl)cc3)[nH]2)c1 (stereo not drawn),nt,nt,-37%,?,nt,nt
COc1cc2ccccc2cc1C(=O)Nc1cccnc1,i,-1%,-27%,0%,46%,-4%
CC(=O)NC1=NN(C(C)=O)C(C)(c2cccs2)S1 (stereo not drawn),i,2.9µM*,-31%,-16%,?,4.6µM*
N#CC1=C(SCC(=O)c2ccc(Br)cc2)NC2=C(C(=O)CCC2)C1c1ccco1 (stereo not drawn),i,13µM*,-3%,-25%,-17%,10µM*
Cc1ccc(NCN2C(=O)C(=O)c3ccccc32)nc1,i,-10%,-35%,6.3µM*,-17%,-25%
CCn1nc(C)c2c(-c3ccccc3)cc(=O)n(C(C)C(=O)NCc3ccccc3OC)c21 (stereo not drawn),?,nt,-32%,20µM*,?,nt
COc1ccc(C(=O)/C=C/C(=O)N(CC(=O)NC2CCCCC2)Cc2cccs2)c(O)c1,27µM*,-22%,-54%,?,?,-11%
O=C(Cn1ncc2c([nH]c3ccccc32)c1=O)NCc1cccc(Cl)c1,i,nt,-16%,-1%,1%,nt
COc1ccccc1N1CCN(Cc2cc3c(cc2O)OCO3)CC1,i,0%,-23%,1%,8%,13%
Cc1ccc(-c2ccc(/C=N/c3ncn[nH]3)o2)cc1Cl,i,1%,-21%,?,16µM*,-1%
O=S(=O)(NCc1csc(-c2cccs2)n1)c1cccc(C(F)(F)F)c1,nt,-1%,-97%,16µM*,16%,-2%
COc1cccc(Nc2nc(C(C)N)cs2)n1 (stereo not drawn),i,?,-34%,10%,?,-8%
Cn1ncc(N=Cc2c(O)ccc3ccccc23)c1C(=O)N1CCOCC1,i,1%,-12%,-2%,3%,4%
Cc1ccc(NC(=O)C2=CC(c3cccs3)=NS(=O)(=O)N2C)cc1,i,-1%,-36%,?,-16%,-8%
Cc1cc2ccccn2c1C(=O)c1ccc([N+](=O)[O-])o1,?,?,11µM*,11µM*,?,16µM*
C[C@@H]1CN([C@H](C)CO)C(=O)c2cc(NS(=O)(=O)c3ccc(F)cc3)ccc2O[C@@H]1CN(C)Cc1ccc(Cl)c(Cl)c1,?,23µM*,-100%,11µM*,?,?
COc1ccc(Cn2nnnc2C(c2ccccc2)N2CCN(c3ccccc3)CC2)cc1 (stereo not drawn),nt,nt,9%,1%,nt,nt
Cc1nc2ccc(NS(=O)(=O)c3c(C)c(C)cc(C)c3C)cc2s1,i,?,-7%,-13%,-28%,23µM*
CCn1ccc2c(OCC(=O)Nc3ccc(OC)cc3OC)cccc2c1=O,i,nt,-5%,?,-13%,nt
O=C(N/N=C/c1ccc(-c2cccc(C(F)(F)F)c2)o1)c1ccccc1O,?,-1%,-16%,-17%,?,-3%
C1=Cc2ccccc2/C1=C\c1ccc2c(c1)OCO2,nt,nt,-26%,-10%,nt,nt
COc1cccc(-c2cc3nc(-c4ccccc4)cc(N4CCCC(O)C4)n3n2)c1 (stereo not drawn),i,?,-32%,13µM*,nt,?
SMILES,ATXN viability,HT1080NT lethal,HepG2 viability,TGFb SMAD3 inh,ATXN2 expr inh,HT1080 IDH1KD tx
O=C1c2cccc3cccc(c23)C(=O)N1CC1CCN(CC(O)COc2ccc3ccccc3c2)CC1 (stereo not drawn),i,18µM*,16µM*,?,?,15µM*
CCN(CC)S(=O)(=O)c1ccc2c(c1)N(CC(=O)NCCCN1CCN(c3cc(C)ccc3C)CC1)C(=O)CO2,16µM*,nt,16µM*,?,32µM*,nt
CCN=C1S/C(=C\c2cc(OCC)c(O)cc2Br)C(=O)N1CC,?,18µM*,-48%,1%,?,21µM*
O=C(COC(=O)/C=C/c1ccc([N+](=O)[O-])cc1)Nc1ccc2[nH]c(=O)[nH]c2c1,i,0%,-3%,0%,6%,6%
C=CCNc1nc(Nc2ccc(OC)c(OC)c2)c2sc(-c3ccccc3)cc2n1,i,5.2µM*,-28%,-21%,0%,5.8µM*
O=C(CNC(=O)C(c1ccccc1)c1ccccc1)OCC(=O)c1ccc2ccccc2c1,nt,nt,0%,8%,nt,nt
Fc1ccc(C(c2ccc(F)cc2)N2CCN(C/C=C/c3ccccc3)CC2)cc1,?,?,6.3µM*,?,-20%,?
CCOC(=O)c1cccnc1SCC(=O)Nc1ccc(C)cc1C,nt,nt,-10%,2%,nt,nt
CCn1c(COc2ccccc2C)nnc1SCC(=O)N1CCN(c2ccccc2)CC1,?,?,-20%,?,14µM*,-22%
NN=C1c2cc(S(=O)(=O)NCCO)ccc2-c2ccc(S(=O)(=O)NCCO)cc21,nt,nt,15%,16%,nt,nt
Cc1ccc(Nc2nc(N)nc(CN3CCN(Cc4ccc5c(c4)OCO5)CC3)n2)cc1Cl,i,?,11µM*,-24%,-35%,-18%

# Compound activity: PubChem BioAssay, National Center for Advancing Translational Sciences (NCATS)
